Assay results from PubChem BioAssay (Tox21).
The source made the active and inactive calls. A call without a number means that no potency is given here. Unless noted, calls come from the whole dose curve; as a rule, active = well fitted curve in the direction sought with a large enough effect in the repeat runs; inconclusive = weak or mixed curves; inactive = no such curve, though single readings can be large; an effect the other way counts as inactive or inconclusive.

Key:
[1] = qHTS assay to identify small molecule antagonists of the thyroid receptor (TR) signaling pathway (AID 743065); note: nearly all actives have a fitted effect of over 55% in size; note: potency is the fitted concentration of half-maximal effect
In short: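 GH3.TRE-Luc rat pituitary cells carrying two TR response elements driving luciferase were plated for 4 h, given compound plus 1 nM T3 (final), and incubated 23.5 h at 37 C. ONE-Glo luminescence measured reporter inhibition; CellTiter-Fluor fluorescence tracked cytotoxicity.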

[2] = tested on: thyroid hormone receptor (rat, GH3 cells); assay: qHTS assay to identify small molecule agonists of the thyroid receptor (TR) signaling pathway (AID 743066; calls by dose curve)
[3] = target: Estrogen receptor (Homo sapiens) (UniProt P03372); assay: qHTS assay to identify small molecule antagonists of the estrogen receptor alpha (ER-alpha) signaling pathway (AID 743069; active = well fitted curve in the direction sought with a large enough effect in the signal ratio in the repeat runs, not every such curve was filed as active; inconclusive = weak or mixed curves, or effect the other way; inactive = no such curve, though single readings can be large or run the other way; the % refers to the signal ratio)
Chain of Estrogen receptor (Homo sapiens) (P03372 whole entry, looked up): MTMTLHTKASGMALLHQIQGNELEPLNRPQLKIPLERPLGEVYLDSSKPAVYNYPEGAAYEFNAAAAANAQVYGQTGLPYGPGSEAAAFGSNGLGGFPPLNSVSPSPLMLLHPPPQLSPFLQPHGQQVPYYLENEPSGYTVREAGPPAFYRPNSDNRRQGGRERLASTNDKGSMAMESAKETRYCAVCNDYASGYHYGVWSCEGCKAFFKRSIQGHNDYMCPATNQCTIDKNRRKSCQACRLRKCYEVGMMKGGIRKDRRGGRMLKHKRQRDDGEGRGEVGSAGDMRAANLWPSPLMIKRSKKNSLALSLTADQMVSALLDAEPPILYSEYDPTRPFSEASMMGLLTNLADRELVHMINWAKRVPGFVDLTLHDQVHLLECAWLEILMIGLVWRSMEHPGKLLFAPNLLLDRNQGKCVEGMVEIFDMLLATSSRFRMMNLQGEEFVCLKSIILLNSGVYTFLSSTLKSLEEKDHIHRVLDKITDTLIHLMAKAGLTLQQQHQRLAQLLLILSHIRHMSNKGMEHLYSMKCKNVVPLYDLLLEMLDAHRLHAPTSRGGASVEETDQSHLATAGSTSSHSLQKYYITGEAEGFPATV
In short: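 Estradiol-stimulated ER-alpha-UAS-bla HEK293 cells, 18 hr compound exposure at 37C. LiveBLAzer B/G substrate, 2 hr RT, fluorescence read.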

[4] = qHTS assay to identify small molecule antagonists of the estrogen receptor alpha (ER-alpha) signaling pathway - cell viability counter screen (AID 743074; calls by dose curve;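 note: HEK293 cells carrying ER-alpha-UAS-bla reporter stimulated with 17beta-estradiol; nearly all actives have a fitted effect of over 45% in size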)
[5] = target: Estrogen receptor (Homo sapiens) (UniProt P03372); assay: qHTS assay to identify small molecule agonists of the estrogen receptor alpha (ER-alpha) signaling pathway (AID 743075; calls by dose curve;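 note: HEK293 GripTite cells with ER-alpha and UAS-driven beta-lactamase reporter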; note: potency is the fitted concentration of half-maximal effect)
[6] = target: Estrogen receptor (Homo sapiens) (UniProt P03372); assay: qHTS assay to identify small molecule agonists of the estrogen receptor alpha (ER-alpha) signaling pathway using the BG1 cell line (AID 743079); note: nearly all actives have a fitted effect of over 20% in size; note: potency is the fitted concentration of half-maximal effect
[7] = qHTS assay to identify small molecule antagonists of the estrogen receptor alpha (ER-alpha) signaling pathway using the BG1 cell line (AID 743080; calls by dose curve;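 note: BG1 cells stimulated with 17beta-estradiol alongside compound; nearly all actives have a fitted effect of over 25% in size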; note: potency is the fitted concentration of half-maximal effect)
In short: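 Readout is ONE-Glo luminescence, taken 30 min at room temperature after reagent addition, preceded by a CellTiter-Fluor viability read; BG1-Luc-4E2 cells had received compound and 17beta-estradiol for 21.5 h at 37 C.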

[8] = qHTS assay to identify small molecule antagonists of the estrogen receptor alpha (ER-alpha) signaling pathway using the BG1 cell line - cell viability counter screen (AID 743081);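 note: compound given together with 17beta-estradiol as the ER stimulus; series mostly up to about 70 µM; nearly all actives have a fitted effect of over 45% in size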
Aromatase (Homo sapiens) = Aromatase (Homo sapiens) (UniProt P11511); assay: qHTS assay to identify aromatase inhibitors (AID 743083); note: series mostly up to about 70 µM; nearly all actives have a fitted effect of over 55% in size
Chain of Aromatase (Homo sapiens) (P11511 whole entry, looked up): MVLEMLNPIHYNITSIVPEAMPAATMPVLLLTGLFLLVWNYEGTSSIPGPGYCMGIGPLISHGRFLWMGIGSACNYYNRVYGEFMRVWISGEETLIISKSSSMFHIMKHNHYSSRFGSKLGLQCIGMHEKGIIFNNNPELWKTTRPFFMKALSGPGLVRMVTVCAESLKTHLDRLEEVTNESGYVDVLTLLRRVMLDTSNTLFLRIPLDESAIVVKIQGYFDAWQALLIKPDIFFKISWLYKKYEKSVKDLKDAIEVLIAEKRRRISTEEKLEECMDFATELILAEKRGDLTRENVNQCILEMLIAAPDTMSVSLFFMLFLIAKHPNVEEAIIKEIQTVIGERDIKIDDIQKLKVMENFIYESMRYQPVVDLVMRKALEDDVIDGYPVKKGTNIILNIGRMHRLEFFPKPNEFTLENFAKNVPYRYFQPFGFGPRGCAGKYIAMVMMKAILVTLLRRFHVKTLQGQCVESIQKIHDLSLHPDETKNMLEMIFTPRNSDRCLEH

SMILES | Potency [1] | outcome [2] | Potency [3] | outcome [4] | Potency [5] | Potency [6] | Potency [7] | Potency [8] | Potency (Aromatase (Homo sapiens))
CC[C@H](NC(C)C)[C@H](O)c1ccc(O)c2[nH]c(=O)ccc12 | inactive | inactive | inactive | inactive | inactive | inactive | inactive | inactive | inactive
CC(C)=CCCC(C)C=O (configuration not stated) | inactive | inactive | inactive | inactive | inactive | inactive | inactive | inactive | inactive
CC(C)=CCC/C(C)=C/C=N/O | inactive | inactive | inactive | inactive | inactive | inactive | inactive | inactive | inactive
COc1ccc(/C=C/c2cc(OC)cc(=O)o2)cc1 | inactive | inactive | inactive | inactive | inactive | 0.884 µM (active) |  | inactive | inactive
O=C(Nc1ccccc1)c1cc([N+](=O)[O-])ccc1Cl | 61.1 µM (active) | inactive |  | inactive | inactive |  |  | inactive | inactive
CCC(CC)C(=O)O | inactive | inactive |  | inactive | inactive | inactive | inactive | inactive | inactive
Cc1c(Nc2ncccc2C(=O)O)cccc1C(F)(F)F | 2.85 µM (active) | inactive |  | inactive |  |  |  | inactive | 
[O-][n+]1ccc(Cl)cc1 | inactive | inactive |  | inactive |  |  |  | inactive | 
Oc1ccc(Oc2ccccc2)cc1 | 20.6 µM (active) | inactive | inactive | inactive | 0.0736 µM [inconclusive] (active) | 7.3 µM (active) |  | inactive | 
O=C(O)c1c2ccccc2cc2ccccc12 | inactive | inactive | inactive |  | inactive | inactive | inactive | inactive | inactive
CCCCCCCCOCCCN | 21.7 µM (active) | inactive |  | inactive | inactive |  | inactive | inactive | inactive
CC(C)(C)c1ccc(CCC=O)cc1 | inactive | inactive | inactive | inactive | inactive | inactive |  | inactive | 
c1ccc(-c2ccc(-c3ccccc3)cc2)cc1 | inactive | inactive | inactive | inactive | inactive | 0.791 µM (active) |  | inactive | 
SCCOCCOCCS | inactive | inactive | inactive | inactive | inactive | inactive | inactive | inactive | inactive
CCn1nc(Cc2ccccc2)cc1C1CCN(C[C@H]2C[C@H](N(C)[C@@H](C(=O)O)C(C)C)C[C@@H]2c2cccc(F)c2)CC1 | 61.1 µM (active) | inactive |  | inactive | inactive | inactive | inactive |  | inactive
CCCOC(C)=O | inactive | inactive | inactive | inactive | inactive | inactive | inactive | inactive | inactive
CC/C=C/CCO | inactive | inactive |  | inactive |  |  |  | inactive | 
Cc1ccc2ccccc2c1[N+](=O)[O-] | inactive |  | inactive | inactive | inactive | inactive | inactive | inactive | 
CC(O)C(C)O (configuration not stated) | inactive |  |  | inactive |  |  |  | inactive | inactive
Clc1ccccc1-c1nc(-c2ccncc2)no1 | inactive | inactive |  | inactive |  |  |  | inactive | inactive
O=C(Nc1ccc2c(c1)Cc1ccccc1-2)C(F)(F)F | inactive | inactive |  | inactive |  |  |  | inactive | inactive
CCC(C)CCCC(C)(C)O (configuration not stated) | inactive | inactive |  | inactive |  |  |  | inactive | inactive
CCCc1ccc(OC)cc1 |  |  | inactive | inactive | inactive |  | inactive | inactive | inactive
CCCc1nc(C)c2c(=O)[nH]c(-c3cc(S(=O)(=O)N4CCN(CC)CC4)ccc3OCC)nn12 |  |  |  | inactive |  |  |  | inactive | inactive
O=c1c2ccccc2oc2ccccc12 | inactive | inactive |  |  | inactive | 48.6 µM (active) |  | inactive | inactive
C/C(=C\C(C)CC(C)CC(C)C)C1CC(=O)OC1=O (configuration not stated) |  | inactive |  | inactive | inactive | inactive | inactive | inactive | inactive
Oc1ccc(CCNCCCCCCNCCc2ccccc2)cc1O | 26.6 µM (active) |  | inactive |  | inactive | inactive | inactive |  | inactive

SMILES | Potency [1] | outcome [2] | Potency [3] | outcome [4] | Potency [5] | Potency [6] | Potency [7] | Potency [8] | Potency (Aromatase (Homo sapiens))
COc1cccc([C@H](O)C2CCN(CCc3ccc(F)cc3)CC2)c1OC |  | inactive | inactive | inactive | inactive | inactive | inactive | inactive | inactive
NC(=O)c1cc[n+](CC2=C(C(=O)[O-])N3C(=O)[C@@H](NC(=O)Cc4cccs4)[C@H]3SC2)cc1 |  |  | inactive | inactive | inactive | inactive | inactive | inactive | inactive
Nc1ccc(F)cc1F |  |  | inactive | inactive | inactive | inactive | inactive | inactive | inactive
CC(Cc1ccccc1)(NC(=O)CN)c1ccccc1 (configuration not stated) |  | inactive | inactive | inactive | inactive | inactive | inactive | inactive | inactive
CC(C)(C)NCC(O)COc1ccc(NC(=O)NC2CCCCC2)cc1 (configuration not stated) |  | inactive | inactive | inactive | inactive |  |  | inactive | inactive
O=P(c1ccccc1)(c1ccccc1)c1ccccc1 |  | inactive | inactive | inactive | inactive | inactive | inactive | inactive | inactive
CC(O)CN (configuration not stated) |  |  | inactive | inactive | inactive | inactive | inactive | inactive | inactive
CCCCCCCCC(=O)OCC(C)OC(=O)CCCCCCCC (configuration not stated) | inactive | inactive |  | inactive |  |  |  | inactive | inactive
CC1(COc2ccc(CC3SC(=O)NC3=O)cc2)CCCCC1 (configuration not stated) | 11.9 µM (active) |  |  |  | inactive |  | inactive | inactive | 
C[C@H](CN1CCCC1)C(=O)c1ccc(C(F)(F)F)cc1 | 26.6 µM (active) | inactive |  | inactive |  |  |  |  | inactive
CCCCC(CC)COCCC#N (configuration not stated) | inactive | inactive |  | inactive |  |  |  | inactive | inactive
COc1cc(C)c(Cc2cnc(N)nc2N)cc1OC |  |  | inactive | inactive | inactive | inactive | inactive | inactive | inactive
N#Cc1ccc(CC(=O)c2cccc(C(F)(F)F)c2)cc1 | inactive | inactive |  | inactive |  |  |  | inactive | inactive
Cc1cc(C)n(CO)n1 | inactive |  | inactive | inactive | inactive | inactive | inactive | inactive | inactive
CCOc1ccc2c(c1)C(C)CC(C)(C)N2 (configuration not stated) | inactive | inactive |  | inactive |  |  |  | inactive | inactive
CCCCCCCCCCCCCCCCC(=O)O | inactive | inactive |  | inactive |  |  |  | inactive | inactive
O=C(O)c1ccccc1[N+](=O)[O-] | inactive | inactive |  | inactive |  |  |  | inactive | inactive
OCCOc1cccc(OCCO)c1 | inactive | inactive |  | inactive |  |  |  | inactive | inactive
CC(C(=O)O)c1ccc(/C=C2\CCCCC2=O)cc1 (configuration not stated) | inactive | inactive |  | inactive |  |  |  | inactive | inactive
Cc1c(Cl)cccc1Nc1ccccc1C(=O)O | 13.3 µM (active) |  |  | inactive | inactive | inactive | inactive | inactive | inactive
O=C(O)c1cc(C(=O)O)cc([N+](=O)[O-])c1 | inactive | inactive |  | inactive |  |  |  | inactive | inactive
COC(=O)Cc1cccc2ccccc12 |  |  | inactive | inactive | inactive | inactive | inactive | inactive | inactive
CO[C@@H]1COCC[C@@H]1N[C@@H]1CC[C@@](C(=O)N2CCc3ncc(C(F)(F)F)cc3C2)(C(C)C)C1 |  |  |  | inactive |  |  |  | inactive | inactive
CC(=O)Oc1cccc2c1C(=O)c1c(OC(C)=O)cc(C(=O)O)cc1C2=O | inactive | inactive |  | inactive |  |  |  | inactive | inactive
CC1=C(C)C(=O)C(CCCCC#CCCCC#CCO)=C(C)C1=O |  |  |  |  | inactive |  | 15 µM (active) | inactive | 
CCCCCCCCS | inactive | inactive |  |  | inactive | inactive | inactive | inactive | inactive
Cc1cccc(C)c1NC(=O)CN1CCCC1 | inactive | inactive |  | inactive |  |  |  | inactive | inactive
